Reference: PubChem BioAssay (EPA / NIEHS)
Several values for one entry are separate records, joined by “and”; a condition that tells them apart may be missing. Identical values can stand only once. Inconclusive results are not listed. A structure can be active in one record and inactive in another. Activity calls are given as the source filed them. Rule for the calls: active = hit-call score of the fitted dose curve at least 0.9, where 1 is the maximum; inconclusive = response in the unintended direction; inactive = score below 0.9.

System: frog Estrogen Receptor (ER2), gene 100174814
Assay: ATG_frER2_XSP2: Attagene TRANS-FACTORIAL Multi-Species (XSP2) HepG2 Assay for frog Estrogen Receptor (ER2) (AID 2283828)
Procedure: ATG_XSP2_multi-species_TRANS is a cell-based, multiplexed assay created by modifying the existing Attagene TRANS-FACTORIAL system to include a panel of nuclear receptors from some or all the following species: human (Homo sapiens), mouse (Mus musculus), frog (Xenopus laevis), zebrafish (Danio rerio), chicken (Gallus gallus), and turtle (Chrysemys picta). The ECOTOX-FACTORIAL format uses HepG2, a human liver cell line, with measurements taken at 24 hours after chemical dosing in a 24-well plate. Xsp2 included 3 nM 6-alpha-fluorotestosterone and 1.5 nM norgestrel to stimulate the androgen receptor.ATG_frER2_XSP2 is one of 29 assay components measured or calculated from the ATG_XSP2_multi-species_TRANS assay. It is designed to make measurements of mRNA induction, a form of inducible reporter, as detected with fluorescence intensity signals by Reverse transcription polymerase chain reaction (RT-PCR) and Capillary electrophoresis technology.The assay endpoint ATG_frER2_XSP2 was analyzed in the positive analysis fitting direction relative to DMSO as the negative control and baseline of activity. Using a type of inducible reporter, measures of mRNA for gain-of-signal activity can be used to understand the reporter gene at the transcription factor-level as they relate to the gene ER. Furthermore, this assay endpoint can be referred to as a primary readout, because this assay has produced multiple assay endpoints where this one serves a reporter gene function. To generalize the intended target to other relatable targets, this assay endpoint is annotated to the nuclear receptor intended target family, where the subfamily is steroidal.
Human liver HepG2 cells are transiently transfected with multiple reporter transcription units (MRTUs) in 6-well plates using FuGene 6 reagent (Roche; 3 ml FuGene/1 mg DNA). The MRTU constructs are regulated by a cis-regulating element (promoter). […] A major difference between the CIS and TRANS system is that in CIS activities of endogenous TFs are measured, whereas the TRANS assay evaluates changes in activities of exogenous, chimeric NR-Gal4 proteins. […] At the end of 24 hour incubation, total RNA was isolated using TriZol reagent (Invitrogen). The isolated RNA is then reverse-transcribed using oligo(dT) primer and Mo-MLV reverse transcriptase (Invitrogen) with DNAse I (Ambion) treatment for 30 min. The one-tenth of the produced cDNA was amplified by PCR using Taq DNA polymerase (Invitrogen) and two reporter sequence-specific primers. The PCR products were fluorescently labeled by primer extension with 6-arboxyfluorescein (6-FAM) 5'-labeled reporter sequence-specific primer (2 min at 95 C, 20 s at 68 C and 10 min at 72 C) and these products were digested with 5U of HpaI (New England Biolabs) for 2h at 37 C. The fragments were purified using Qiaquick PCR columns (Qiagen), analyzed on an ABI 3130xL genetic analyzer (Applied Biosystems) with peak positions identified by using a set of X-rhodamine (ROX)-labeled MapMarker1000 molecular weight standards (BioVentures). The raw capillary electrophoresis data was processed using Attagraph software (Attagene).

Row | SMILES | outcome | AC50
1 | C#CC(C)(C)NC(=O)c1cc(Cl)cc(Cl)c1 | inactive | –
2 | C#CCC1=C(C)C(OC(=O)C2C(C=C(C)C)C2(C)C)CC1=O (stereo not given) | inactive | –
3 | CCOP(=O)(NC(C)C)Oc1ccc(SC)c(C)c1 (stereo not given) | – | 100 µM (active) and 69 µM (active)
4 | CCCOCC(=Nc1ccc(Cl)cc1C(F)(F)F)n1ccnc1 | inactive | –
5 | Nc1c(Cl)cc([N+](=O)[O-])cc1Cl | inactive | –
6 | COc1ccc(C(=CC(=O)N2CCOCC2)c2ccc(Cl)cc2)cc1OC | inactive | 52.4 µM (active)
7 | CCc1cccc(C)c1N(C(=O)CCl)C(C)COC (stereo not given) | inactive | –
8 | CCC(CC)Nc1c([N+](=O)[O-])cc(C)c(C)c1[N+](=O)[O-] | – | 8.22 µM (active) and 4.99 µM (active)
9 | CCC(=O)Nc1ccc(Cl)c(Cl)c1 | inactive | –
